In PubChem BioAssay one finds composite z-score and z-score data, which are given here for five compounds.

Calls of active or inactive are those of the source.

Assay [1] in a line: small molecules captured by biotinylated probe aFSTL3 – biochemical, small-molecule microarray, fluorescence 635/667, stem cell growth factor project, primary screen (AID 1064).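 Further: measures binding of the biotinylated anti-FSTL3 antibody to printed compounds.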 As to conditions: higher = more signal.
Assay [2] can be described thus: binders from COS7 lysate, DM2A8 probe, primary screen, torsin A project, cell lysate, small-molecule microarray, fluorescence 635/667 (AID 1065). As to conditions: higher = more signal, COS7 lysate expressing mutant human TOR1A.
The nature of assay [3]: small molecules captured by biotinylated probe aFGF2 – biochemical, small-molecule microarray, fluorescence 635/667, stem cell growth factor project, primary screen (AID 1067).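 Further: measures binding of biotinylated aFGF2 protein to printed compounds on slides; z-score merges feature fluorescence and signal-to-noise across triplicate slides.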 Particulars: higher = more signal.
A short description of assay [4]: small molecules captured by biotinylated probe aFGF10 – biochemical, small-molecule microarray, fluorescence 635/667, stem cell growth factor project, primary screen (AID 1071).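 Further: score merges 667 nm spot intensity and signal to noise from triplicate slides.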 As to conditions: higher = more signal.
In assay [5] the target is Neurogenic locus notch homolog protein 2 (Homo sapiens) (UniProt Q04721). Description: small molecules binding Notch2 protein – biochemical, small-molecule microarray, 635 nm fluorescence, stem cell growth factors, primary screen (AID 1073). As to conditions: higher = more signal.
Assay [6] addresses Pro-neuregulin-1, membrane-bound isoform (Homo sapiens) (UniProt Q02297). Kind of assay: small molecules binding neuregulin-1 protein – biochemical, small-molecule microarray, fluorescence 635/667, psychiatric disease protein project, primary screen (AID 1075).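 Further: score combines 667 nm spot fluorescence with signal to noise.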 Particulars: NRG1 binding, 635 nm fluorescence, higher = more signal.
Assay [7] has as its system Neuregulin-1 EGF-like domain. Description: small molecules binding NRG1 EGF domain – biochemical, small-molecule microarray, 635 nm fluorescence, primary screen (AID 1081).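 Further: binding of the protein to compounds printed on small-molecule microarray slides.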 As to conditions: higher = more signal.
Assay [8] is described as follows: FRG1 expression reporter modulators in myotubes – cell-based, C2C12 myotubes, firefly/Renilla luciferase, luminescence, FRG1 inhibition for FSHD, primary screen (AID 1084). As to conditions: FRG1 promoter luciferase, higher = more signal, called active from +8 up or from −8 down.
Assay [9] can be described thus: small molecules captured by biotinylated probe aFST – biochemical, small-molecule microarray, fluorescence 635/667, stem cell growth factor project, primary screen (AID 1086).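 Further: score merges 667 nm fluorescence with signal-to-noise of each printed compound spot.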 As to conditions: higher = more signal.
A short description of assay [10]: binders of probe aHhip on microarray, primary screen, stem cell growth factor project, biochemical, small-molecule microarray, fluorescence 635/667 (AID 1087).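 Further: score merges spot fluorescence at 667nm with spot signal to noise ratio.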 As to conditions: higher = more signal.
In assay [11] the test system is PRMT1 (protein arginine N-methyltransferase 1). Kind of assay: small molecules binding arginine methyltransferase PRMT1 – biochemical, small-molecule microarray, 635 nm fluorescence, primary screen (AID 1088).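 Further: binding of Prmt1 protein to compounds spotted on small-molecule microarray slides.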 Particulars: higher = more signal.
A short description of assay [12]: growth effects on S. cerevisiae YJM789 – YJM789 clinical isolate, OD600, 24 h, basal, primary screen (AID 1089).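 Further: growth of clinical yeast isolate S. cerevisiae YJM 789 seeded 1000 cells per well; test concentration not given here.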 Particulars: higher = more signal, called active from +8 up or from −8 down.
Assay [13] is described as follows: S. pombe growth modifiers, basal conditions – strain 972, OD600, 24 h, no modulator, primary screen (AID 1090).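 Further: basal condition with compound alone and no growth modifier present; test concentration not given here.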 Particulars: S. pombe 972 growth, higher = more signal, called active from +8 up or from −8 down.
Assay [14] in a line: budding yeast growth modifiers under rapamycin – strain BY4716, OD600, 96 h, primary screen (AID 1091). Further: test concentration not given here. Particulars: S. cerevisiae BY4716 + rapamycin, higher = more signal, called active from +8 up or from −8 down.
The target in assay [15] is Torsin-1A-interacting protein 2 (Homo sapiens) (UniProt Q8NFQ8). Kind of assay: small molecules binding lysate-expressed LULL1 – cell lysate, human LULL1 lysate, 635/667 nm fluorescence, primary screen (AID 1092).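 Further: probe is lysate of COS7 cells overexpressing human LULL1; score merges per-feature 667 nm fluorescence with signal-to-noise.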 As to conditions: small-molecule microarray, hLULL1 lysate binding, 635 nm fluorescence; higher = more signal.
The nature of assay [16]: optical density change of DRC41 E. coli – strain DRC41, OD650, 24 h, E. coli filamentation project, primary screen (AID 1093).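 Further: MC1000 strain lacking acrAB efflux and sulA so SOS filamentation is blocked; test concentration not given here.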 As to conditions: E. coli DRC41 growth, higher = more signal, called active from +8 up or from −8 down.
Assay [17] in a line: probe aLefty2 binding to arrayed compounds – biochemical, biotinylated probe, 635/667 nm fluorescence, primary screen (AID 1094).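 Further: score merges spot fluorescence near 667 nm with spot signal-to-noise ratio.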 As to conditions: small-molecule microarray, higher = more signal.
Assay [18] has as its system Noggin (protein binding on small-molecule microarray). Kind of assay: small molecules binding Noggin protein – biochemical, 635/667 nm fluorescence, primary screen (AID 1095).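 Further: score merges 667 nm feature fluorescence with signal to noise over triplicate slides.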 Particulars: 635 nm fluorescence, higher = more signal.
Assay [19] has as its target Neurogenic locus notch homolog protein 3 (Homo sapiens) (UniProt Q9UM47). Description: small molecules binding NOTCH3 protein – biochemical, 635/667 nm fluorescence, primary screen (AID 1096). Particulars: small-molecule microarray, 635 nm fluorescence, higher = more signal.
Assay [20] is described as follows: probe aEGFR binding to arrayed compounds – biochemical, biotinylated probe, 635/667 nm fluorescence, primary screen (AID 1097).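 Further: probe is a biotinylated anti-EGFR antibody binding compounds printed on slides; score combines fluorescence near 667 nm and signal to noise of each spot.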 Particulars: small-molecule microarray, higher = more signal.

Neurogenic locus notch homolog protein 2 (Homo sapiens), sequence (Q04721 whole entry, looked up, canonical isoform): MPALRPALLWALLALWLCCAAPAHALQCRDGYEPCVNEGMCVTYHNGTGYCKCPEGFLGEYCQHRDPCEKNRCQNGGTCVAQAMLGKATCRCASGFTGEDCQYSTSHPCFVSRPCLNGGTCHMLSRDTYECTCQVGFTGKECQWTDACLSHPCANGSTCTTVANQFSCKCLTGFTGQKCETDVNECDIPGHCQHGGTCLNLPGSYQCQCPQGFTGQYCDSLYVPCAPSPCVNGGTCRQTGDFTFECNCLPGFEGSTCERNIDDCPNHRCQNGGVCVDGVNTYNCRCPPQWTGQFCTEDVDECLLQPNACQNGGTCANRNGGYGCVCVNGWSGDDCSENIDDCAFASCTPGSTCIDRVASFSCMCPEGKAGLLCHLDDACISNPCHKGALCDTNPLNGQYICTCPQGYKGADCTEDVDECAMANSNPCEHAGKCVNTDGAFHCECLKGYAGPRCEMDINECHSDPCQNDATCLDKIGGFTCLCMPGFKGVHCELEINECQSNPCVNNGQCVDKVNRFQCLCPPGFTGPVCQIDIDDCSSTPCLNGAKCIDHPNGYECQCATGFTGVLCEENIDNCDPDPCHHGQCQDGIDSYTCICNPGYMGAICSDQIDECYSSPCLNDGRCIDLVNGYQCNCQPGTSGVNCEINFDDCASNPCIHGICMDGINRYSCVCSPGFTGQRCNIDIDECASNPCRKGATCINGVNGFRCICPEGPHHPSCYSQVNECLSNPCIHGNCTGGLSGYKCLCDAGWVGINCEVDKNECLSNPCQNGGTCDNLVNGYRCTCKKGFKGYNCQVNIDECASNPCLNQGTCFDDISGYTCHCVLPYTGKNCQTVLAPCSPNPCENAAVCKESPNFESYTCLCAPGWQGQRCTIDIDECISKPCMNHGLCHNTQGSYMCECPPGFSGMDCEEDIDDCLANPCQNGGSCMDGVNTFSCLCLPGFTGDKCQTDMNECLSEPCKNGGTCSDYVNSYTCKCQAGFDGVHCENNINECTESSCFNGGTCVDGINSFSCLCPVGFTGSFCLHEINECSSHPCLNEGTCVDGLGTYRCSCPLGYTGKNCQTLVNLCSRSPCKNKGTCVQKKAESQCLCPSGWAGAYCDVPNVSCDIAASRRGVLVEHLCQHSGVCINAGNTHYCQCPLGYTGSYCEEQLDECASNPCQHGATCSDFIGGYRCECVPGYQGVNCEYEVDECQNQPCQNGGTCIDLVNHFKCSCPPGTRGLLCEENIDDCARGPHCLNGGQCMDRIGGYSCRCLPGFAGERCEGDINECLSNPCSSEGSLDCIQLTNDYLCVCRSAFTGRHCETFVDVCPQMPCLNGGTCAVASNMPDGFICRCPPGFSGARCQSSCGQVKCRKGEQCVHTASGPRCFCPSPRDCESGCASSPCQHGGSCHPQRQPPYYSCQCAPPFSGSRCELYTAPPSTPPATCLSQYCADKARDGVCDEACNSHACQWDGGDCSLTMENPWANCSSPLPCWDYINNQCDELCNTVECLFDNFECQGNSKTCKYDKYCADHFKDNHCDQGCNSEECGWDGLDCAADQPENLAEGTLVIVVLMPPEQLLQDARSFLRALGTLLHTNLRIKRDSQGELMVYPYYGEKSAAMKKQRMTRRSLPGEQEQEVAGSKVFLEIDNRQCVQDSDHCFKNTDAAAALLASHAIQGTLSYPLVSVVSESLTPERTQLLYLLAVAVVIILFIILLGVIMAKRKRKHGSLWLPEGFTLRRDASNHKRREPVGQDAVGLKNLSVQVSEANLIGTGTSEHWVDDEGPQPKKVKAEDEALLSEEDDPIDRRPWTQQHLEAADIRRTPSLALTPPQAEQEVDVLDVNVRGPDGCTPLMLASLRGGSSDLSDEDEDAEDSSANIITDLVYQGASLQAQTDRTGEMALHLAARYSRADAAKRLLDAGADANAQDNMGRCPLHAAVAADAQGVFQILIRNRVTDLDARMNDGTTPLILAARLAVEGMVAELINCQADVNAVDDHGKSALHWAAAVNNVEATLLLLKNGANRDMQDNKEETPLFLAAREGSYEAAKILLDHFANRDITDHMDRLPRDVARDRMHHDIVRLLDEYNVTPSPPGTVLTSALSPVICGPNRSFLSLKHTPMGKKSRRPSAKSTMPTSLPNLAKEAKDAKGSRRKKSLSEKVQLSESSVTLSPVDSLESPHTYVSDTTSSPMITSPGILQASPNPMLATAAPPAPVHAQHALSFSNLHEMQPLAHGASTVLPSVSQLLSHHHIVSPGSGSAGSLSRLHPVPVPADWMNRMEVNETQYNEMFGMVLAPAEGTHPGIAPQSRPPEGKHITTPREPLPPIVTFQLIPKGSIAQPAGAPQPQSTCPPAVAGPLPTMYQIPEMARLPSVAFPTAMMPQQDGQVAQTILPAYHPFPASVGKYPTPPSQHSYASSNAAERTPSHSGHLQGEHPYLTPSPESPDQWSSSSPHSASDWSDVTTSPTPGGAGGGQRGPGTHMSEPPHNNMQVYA
Torsin-1A-interacting protein 2 (Homo sapiens), sequence (Q8NFQ8 whole entry, looked up): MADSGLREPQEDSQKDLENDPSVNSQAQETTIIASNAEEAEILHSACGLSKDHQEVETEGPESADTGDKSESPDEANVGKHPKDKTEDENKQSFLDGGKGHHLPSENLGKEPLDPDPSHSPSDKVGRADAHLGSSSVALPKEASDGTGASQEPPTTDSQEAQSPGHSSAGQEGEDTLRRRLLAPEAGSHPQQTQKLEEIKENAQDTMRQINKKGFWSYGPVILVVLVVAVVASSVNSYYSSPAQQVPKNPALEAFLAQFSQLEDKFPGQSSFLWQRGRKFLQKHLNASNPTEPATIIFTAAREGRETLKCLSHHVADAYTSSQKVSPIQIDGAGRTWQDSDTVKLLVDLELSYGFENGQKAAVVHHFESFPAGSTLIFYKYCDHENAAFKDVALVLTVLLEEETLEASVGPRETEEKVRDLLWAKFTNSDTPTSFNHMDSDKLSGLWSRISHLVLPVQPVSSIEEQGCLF
Pro-neuregulin-1, membrane-bound isoform (Homo sapiens), sequence (Q02297 whole entry, looked up, the tested form may be a part, canonical isoform): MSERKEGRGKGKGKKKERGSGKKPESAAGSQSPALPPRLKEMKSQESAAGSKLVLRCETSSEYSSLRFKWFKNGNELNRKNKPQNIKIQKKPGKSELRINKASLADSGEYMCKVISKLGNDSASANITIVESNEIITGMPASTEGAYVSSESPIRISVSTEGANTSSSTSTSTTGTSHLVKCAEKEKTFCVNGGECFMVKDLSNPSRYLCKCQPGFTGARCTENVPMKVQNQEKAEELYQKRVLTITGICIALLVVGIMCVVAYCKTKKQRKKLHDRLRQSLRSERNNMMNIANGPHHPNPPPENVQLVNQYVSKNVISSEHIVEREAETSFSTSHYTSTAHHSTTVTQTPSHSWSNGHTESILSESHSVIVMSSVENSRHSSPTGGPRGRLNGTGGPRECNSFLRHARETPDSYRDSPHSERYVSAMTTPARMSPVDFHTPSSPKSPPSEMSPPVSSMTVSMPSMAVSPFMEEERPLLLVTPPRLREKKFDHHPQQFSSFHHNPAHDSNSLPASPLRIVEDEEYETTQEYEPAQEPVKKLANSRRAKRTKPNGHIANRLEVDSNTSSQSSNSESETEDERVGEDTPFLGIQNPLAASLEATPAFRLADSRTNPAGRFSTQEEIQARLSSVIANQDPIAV

As to `CCCCCCc1nc(-c2cc(C)c(OC)c(C)c2)cc2c1[Si](C(C)C)(C(C)C)OC2`, the composite z-score is 0.0546 in assay [1]; -0.375 in assay [2]; -0.0507 in assay [3]; -0.278 in assay [4]; -0.274 in [5]; -0.405 in assay [6]. Also, the composite z-score is -0.449 in [7]; -0.272 in [9]; 0.35 in assay [10]; 1 in assay [11]; -0.0784 in [15]; -0.0575 in assay [17]. Further, the figures for the composite z-score in assay [18], in [19] and in assay [20] were 0.187, -0.129 and -0.0828, respectively. Moreover, the z-score in assay [8] is 0.515 (inactive); in assay [12], -0.389 (inactive); in [13] it was -0.114 (inactive); in assay [14], -0.264 (inactive); in assay [16], 0.344 (inactive).

Consider `CCCCC(CC)C(O)C1C=CC2C(=O)N(Cc3ccccc3)C(=O)C2N1n1cnnc1` (stereo not given), for which the composite z-score in assay [1] is 0.168; in assay [2] it was -0.367; in [3] it was -0.0305; in [4] it was 0.175; in assay [5], 0.0048; in [6], -0.343. Further, the composite z-score is 1.1 in assay [7]; 0.246 in assay [9]; -0.199 in assay [10]; 0.249 in assay [11]; 0.77 in [15]; -0.0238 in assay [17]. The composite z-score in assay [18] is -0.0141; in assay [19], -0.22; in assay [20] it was -0.0253. Also, the z-score in assay [8] was -0.302 (inactive); in assay [12], -0.279 (inactive); in [13], -0.359 (inactive); in [14] it was -0.435 (inactive); in assay [16], -1.05 (inactive).

On to `C#C[C@H](O[Si](C#Cc1ccc(Oc2ccccc2)cc1)(C(C)C)C(C)C)c1ccccc1`, for which the composite z-score in [1] is -0.247; in [2], 1.27; in assay [3] it was -0.0613; in [4], 0.853; in assay [5], 1.25; in [6] it was 0.206. In addition, the composite z-score in [7] is 0.801; in [9], 0.315; in assay [10], -0.0994; in assay [11] it was 1.23; in assay [15], 1.02; in assay [17] it was -0.0666. Also, the composite z-score in assay [18] is 0.531; in assay [19], 0.185; in assay [20] it was -0.0286. The z-score in assay [8] is 0.297 (inactive); in assay [12], -0.824 (inactive); in assay [13] it was -19.1 (active); in assay [14], -0.42 (inactive); in [16] it was -0.547 (inactive).

For the compound `CCOC(=O)C[C@H]1[C@H](OC(=O)c2ccccc2-c2ccccc2)[C@@H](NC(=O)CC(C)C)c2cc(OCCCO)ccc2N1C(=O)Cc1ccc(OC)cc1`, the composite z-score in assay [1] is -0.259; in assay [2], 0.43; in assay [3], -0.104; in assay [4], 0.225; in [5], 0.135; in assay [6], 0.173. Besides, the composite z-score in [7] is -0.155; in assay [9], 0.327; in assay [10], -0.199; in assay [11], 0.395; in [15] it was 0.472; in assay [17], -0.103. For the same compound, the composite z-score in assay [18] is 0.356; in assay [19] it was -0.23; in assay [20] it was -0.111. In addition, the z-score in [8] is 0.506 (inactive); in assay [12], -0.454 (inactive); in [13], 0.109 (inactive); in [14], 0.146 (inactive); in [16], -0.853 (inactive).

With `C[C@@]1([C@@H](NC(=O)c2ccc(-c3ccccc3)cc2)c2ccc(Cl)cc2)C[C@H]1C1CCCCC1`, the composite z-score in assay [1] is 0.512; in assay [2], 0.903; in assay [3], 0.276; in assay [4] it was 0.473; in assay [5], 1.43; in assay [6] it was 1.86. Moreover, the composite z-score in assay [7] was determined as 0.883; in assay [9], 0.893; in assay [10], 0.133; in [11], 0.497; in assay [15], 2.54; in assay [17], 0.101. The composite z-score in [18] is 0.118; in assay [19], 0.73; in assay [20], 0.302. Besides, the z-score in assay [8] is -0.203 (inactive); in assay [12] it was 0.823 (inactive); in assay [13] it was -3.48 (inactive); in [14], 1.6 (inactive); in assay [16], -0.586 (inactive).
